Results published in PMC4336329 (PLoS ONE, 2015).
About 14,000 (4.5%) of roughly 310,000 compounds showed an effect of 50% or more. Effects have a minus sign here. What follows is part of a selection rich in strong results, with near analogues and random picks from the rest.

Biological target: human ether-à-go-go-related gene (hERG) potassium channel (human, UniProt Q12809)
Experiment: primary screen, population patch clamp on CHO cells stably expressing hERG; higher = less effect of the substance
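Also: peak tail current of the secondary pulse compared with the same well before compound.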

human ether-à-go-go-related gene (hERG) potassium channel, sequence (Q12809 whole entry, looked up): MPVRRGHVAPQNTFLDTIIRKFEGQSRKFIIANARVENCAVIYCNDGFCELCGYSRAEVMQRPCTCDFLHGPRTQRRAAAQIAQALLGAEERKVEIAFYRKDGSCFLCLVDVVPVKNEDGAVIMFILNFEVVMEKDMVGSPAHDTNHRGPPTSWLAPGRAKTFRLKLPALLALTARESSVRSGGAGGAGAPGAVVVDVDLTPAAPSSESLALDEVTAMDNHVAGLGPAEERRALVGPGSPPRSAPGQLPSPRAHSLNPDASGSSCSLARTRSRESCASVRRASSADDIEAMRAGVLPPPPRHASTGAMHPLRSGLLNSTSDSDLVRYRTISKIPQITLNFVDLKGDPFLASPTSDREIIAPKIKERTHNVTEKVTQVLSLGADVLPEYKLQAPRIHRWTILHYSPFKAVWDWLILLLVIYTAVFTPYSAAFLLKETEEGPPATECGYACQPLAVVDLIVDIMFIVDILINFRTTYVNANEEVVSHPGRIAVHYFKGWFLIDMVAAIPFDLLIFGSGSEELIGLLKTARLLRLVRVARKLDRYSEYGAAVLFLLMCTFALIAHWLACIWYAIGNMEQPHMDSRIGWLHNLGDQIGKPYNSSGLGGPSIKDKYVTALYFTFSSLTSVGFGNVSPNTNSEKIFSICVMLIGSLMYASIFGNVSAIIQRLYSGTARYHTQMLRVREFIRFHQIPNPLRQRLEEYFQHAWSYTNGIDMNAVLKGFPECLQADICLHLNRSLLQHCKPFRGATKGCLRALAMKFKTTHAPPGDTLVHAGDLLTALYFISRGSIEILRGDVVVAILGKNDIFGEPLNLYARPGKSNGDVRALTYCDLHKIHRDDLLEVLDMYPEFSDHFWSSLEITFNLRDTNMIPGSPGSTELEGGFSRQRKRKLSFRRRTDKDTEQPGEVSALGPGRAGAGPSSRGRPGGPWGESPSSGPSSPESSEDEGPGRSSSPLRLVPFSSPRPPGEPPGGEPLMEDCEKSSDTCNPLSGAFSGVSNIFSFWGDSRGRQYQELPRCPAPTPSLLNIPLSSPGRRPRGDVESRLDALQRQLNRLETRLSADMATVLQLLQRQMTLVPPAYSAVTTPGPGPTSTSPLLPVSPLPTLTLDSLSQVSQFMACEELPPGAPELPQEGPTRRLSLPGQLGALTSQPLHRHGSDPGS

| SMILES | hERG current change (%, negative = inhibition) at 10uM [%] |
| --- | --- |
| COc1ccc2c(Cl)c(C(=O)NN)sc2c1 | 7.88 |
| O=C(/C=C/c1ccc([N+](=O)[O-])s1)N1CCN(c2ccccc2)CC1 | -37 |
| CCCCn1c(CN2CCN(c3cccc(Cl)c3)CC2)nc2c1c(=O)n(C)c(=O)n2C | -56.3 |
| Cc1cc2cc(CNC(=O)c3cccc([N+](=O)[O-])c3)ccc2[nH]1 | -25.3 |
| COc1ccc(OCC(=O)Nc2cccc(S(=O)(=O)N(C)c3ccccc3)c2)c([N+](=O)[O-])c1 | -6.21 |
| O=C(CCSCCC(=O)NCc1ccco1)NCc1ccco1 | 6.38 |
| Cc1nc2nc(-c3ccccc3)[nH]n2c(=O)c1C | -3.77 |
| Cc1cccc(N2CCN(C(=O)Cn3cccc3C(=O)c3ccccc3)CC2)c1C | -17.2 |
| O=C(CSc1nnc(-c2cnccn2)n1Cc1ccco1)c1ccc2ccccc2c1 | -15.4 |
| O=C(Cc1cccc2ccccc12)NC(NC(=S)Nc1ccccc1Cl)C(Cl)(Cl)Cl (stereo not drawn) | 11.7 |
| COc1ccc(C(=O)N2CCN(Cc3cc(OC)ccc3OC)CC2)cc1.O=C(O)C(=O)O | -36 |
| COc1ccc(OCCNC(=O)/C=C/c2ccc([N+](=O)[O-])cc2)cc1 | -64.7 |
| CCCC(=O)Nc1sc2c(c1C#N)CCCCC2 | -50.6 |
| O=C(NCc1ccco1)C1CCN(C(=O)c2ccc([N+](=O)[O-])cc2)CC1 | -53 |
| O=C1C=C(Nc2ccc(Cl)cc2)CC(c2ccco2)C1 (stereo not drawn) | -1.85 |
| Cc1ccccc1S(=O)(=O)Cc1ccc(C(=O)NCCN(C)Cc2ccccc2)o1 | -48.5 |
| COc1ccc(Nc2ncnc3ccc(C)cc23)cc1 | -3.17 |
| Cc1ccc(S(=O)(=O)N2CCCCC2)cc1NC(=O)c1cc(=O)[nH]c2ccccc12 | -6.61 |
| Cn1cnc2c1c(=O)n(Cc1c(Cl)cccc1Cl)c(=O)n2C | -3.36 |
| O=c1c2ccccc2ncn1-c1ccc(Cl)c(Cl)c1 | -1.01 |
| CCOC(=O)C1C(=O)C=C(c2ccc(C)cc2)CC1c1cccc([N+](=O)[O-])c1 (stereo not drawn) | -4.88 |

| SMILES | hERG current change (%, negative = inhibition) at 10uM [%] |
| --- | --- |
| COc1ccc2c(CC(=O)OCC(=O)Nc3ccccc3[N+](=O)[O-])coc2c1 | 19.4 |
| Cc1nnsc1SCC(=O)O | -0.15 |
| CCOC(=O)C(CCCCCOc1ccccc1[N+](=O)[O-])C(=O)OCC | -8.54 |
| c1ccc(-c2cc(-c3ccccc3)[nH]n2)cc1 | 12.3 |
| CCOc1ccc(N/C=C/C(=O)c2ccc(OC)cc2)c([N+](=O)[O-])c1 | 24.5 |
| Cc1cc(-c2nnc(SCC(=O)Nc3cccc(Cl)c3)n2N)n[nH]1 | -71.9 |
| OCC1(CCCc2ccccc2)CCN(Cc2cnc(N3CCOCC3)s2)CC1 | -58.3 |
| COc1ccc(-c2nn(-c3ccccc3)cc2N)cc1 | -3.82 |
| COc1ccc(CCN(Cc2cccs2)S(=O)(=O)c2ccc(-n3cnnn3)c(OC)c2)cc1OC | 10.4 |
| CC(C)CCn1c(NCCN(C)C)nc2c1c(=O)[nH]c(=O)n2C | -23.2 |
| CC(C)(Oc1ccc(Cl)cc1)C(=O)NC1CC1 | 1.41 |
| O=C(NCCc1cccc(Cl)c1)c1cc([N+](=O)[O-])ccc1Cl | -51 |
| CC(C)N1CCN(Cc2ccc(OC3CCCC3)cc2)CC1CCO (stereo not drawn) | -10.7 |
| Cc1cccn2c(=O)c3cc(C(=O)O)n(C)c3nc12 | 6.65 |
| O=C1/C(=C\c2ccc(Br)o2)SC(=Nc2ccccc2)N1c1ccccc1 | -10.1 |
| CCN1Cc2c(/C=C/c3ccccc3)nc3ccc(OC)cc3c2N(c2cccc(Cl)c2)C1 | -12.5 |
| CN(CC(=O)NCc1ccccn1)S(=O)(=O)c1ccc(Cl)cc1 | -12 |
| O=C(C1CCCN(Cc2ccccc2)C1)N1CCCCC1.O=C(O)C(=O)O (stereo not drawn) | 11.3 |
| O=C(Nc1ncc(Cc2ccccc2)s1)C1=NCCN1 | 6.81 |
| COCCn1c(C)cc(C(=O)Cn2nc(C(=O)O)c3ccccc3c2=O)c1C | -3.4 |
| CC(Oc1cccc(Cl)c1)C(=O)Nc1cc(S(=O)(=O)N2CCOCC2)ccc1N1CCCC1 (stereo not drawn) | -24.8 |

| SMILES | hERG current change (%, negative = inhibition) at 10uM [%] |
| --- | --- |
| CCN1CCN(C(=O)c2cc3cc(Cl)ccc3[nH]2)CC1 | -59.8 |
| O=C(Cn1c2c(c(=O)n3ncnc13)CCC2)N/N=C/c1cccs1 | 0.665 |
| CC1(C)Cc2c(cnn2-c2cccc(F)c2)C(NC(=O)CSc2ccccn2)C1 (stereo not drawn) | -20.6 |
| O=C(c1ccco1)N1CCN(Cc2nnc(-c3ccccc3)o2)CC1 | -55.5 |
| COc1ccc(N2CC(C(=O)Nc3nc4ccc(S(C)(=O)=O)cc4s3)CC2=O)cc1 (stereo not drawn) | 3.32 |
| O=C(c1ccco1)N(CCC(c1ccccc1)c1ccco1)Cc1ccccc1 (stereo not drawn) | -14.8 |
| COc1ccc2cc(C(C)C(=O)N3CCC(C(N)=O)CC3)ccc2c1 (stereo not drawn) | 17.1 |
| Cc1cccc(NC(=O)CN2CCN(C(=O)COc3cccc(Br)c3)CC2)c1C | -70.4 |
| COc1ccc(CNC(=O)CN2CCC(C(=O)c3ccc(OC)cc3)CC2)cc1 | -58 |
| N#CC1(NC(=O)COC(=O)c2cc([N+](=O)[O-])ccc2N2CCCC2)CCCCC1 | -29.8 |
| Cc1ccc2nc3c(c(Nc4ccc(O)cc4)c2c1)CCC3.Cl | -21.2 |
| COCCNC(=O)CN1N=C(c2ccc(C)cc2)CCC1=O | -47.9 |
| Cn1c(C(=O)N2CCCC(C(=O)NCc3cccs3)C2)cc2sccc21 (stereo not drawn) | -16.1 |
| CC(O)CNc1cnccn1 (stereo not drawn) | 8.76 |
| Cc1ccc2c(c1)cc(CN(CCc1ccccc1)C(=O)N1CCOCC1)c1nnnn12 | -61.3 |
| COc1ccc(COCC(O)CN2CCc3ccccc3C2)cc1OC.Cl (stereo not drawn) | 1.52 |
| CCN(CC1COc2ccccc2O1)C(=O)CN1C(=O)NC(C)(c2ccc(C)cc2)C1=O (stereo not drawn) | -28.8 |
| O=C(N/N=C/c1c(O)n(-c2ccccc2)c(=O)[nH]c1=O)c1ccncc1 | 16.2 |
| Cc1ccc(CN2C(=O)C(C)Nc3ncnc(N4CCN(c5ccccn5)CC4)c32)cc1.O=C(O)C(F)(F)F (stereo not drawn) | -56.1 |
| Nc1nc(NC(=O)/C=C/c2ccc(F)cc2)nn1-c1ccccc1 | -53.4 |
| COc1cccc(/C=C2\SC(=S)N(CCC(=O)NCCc3ccc(O)cc3)C2=O)c1 | 3.18 |
